Only some compounds are listed: those with a hit (about 19% of all), similar ones and a draw of the others.
HT1080 IDH1KD tx: qHTS for induction of synthetic lethality in tumor cells producing 2HG: qHTS for the HT-1080-IDH1KD cell line; HT-1080 IDH1 knockdown viability, ATP luminescence, 48 h; Potency, µM (top dose mostly 46.1 µM), for the others: at the top dose activity, negative = toxicity, hits mostly cytotoxic; 360,000 compounds, 2% hits;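 further: potency means the concentration at half of the fitted maximal effect; 0% = DMSO wells and -100% = cell-free medium wells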
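% activity derives from luminescence (CellTiter-Glo), normalised to DMSO and no-cell wells. HT-1080-IDH1KD cells, 750/well, had 48 h compound exposure at 37 °C.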
DT40 TDP1 no CPT: qHTS for Inhibitors of human tyrosyl-DNA phosphodiesterase 1 (TDP1): qHTS in cells in absence of CPT | Potency, µM (highest dose often 46.2 µM), without a hit: top-dose activity change, negative = growth inhibition, actives largely listed as inhibitors | 420,000 compounds, 15% hits | AID 686978, 2013 | DT40 Tdp1-/- hTDP1 cells, no CPT, ATP luminescence, 48 h; further: potency means the concentration at half of the fitted maximal effect; nearly all actives have a fitted effect of over 55% in size
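No-CPT arm: Tdp1-/-;hTDP1 DT40 cells (400/well) plus compounds, incubated ≥48 hr at 37 °C. Readout CellTiter-Glo luminescence.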
DT40 TDP1 CPT: qHTS for Inhibitors of human tyrosyl-DNA phosphodiesterase 1 (TDP1): qHTS in cells in presence of CPT | chicken DT40 Tdp1-/-;hTDP1 cells + 20 nM CPT, ATP luminescence, 48 h | Potency, µM (highest dose often 46.2 µM), for the others: at the top dose activity change, negative = growth inhibition, hits mostly inhibitors | 420,000 compounds, 12% hits; further: potency means the concentration at half of the fitted maximal effect; nearly all actives have a fitted effect of over 55% in size
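Chicken DT40 Tdp1-/- cells stably complemented with human TDP1 were seeded at 400 cells/well in medium containing 20 nM camptothecin, exposed to pin-transferred compounds, and grown at 37 °C for at least 48 hr. Viability was read as ATP luminescence.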
IL-1B inflam inh: qHTS for Inhibitors of Inflammasome Signaling: IL-1-beta AlphaLISA Primary Screen; THP-1 LPS/ATP IL-1B secretion, AlphaLISA, 16 h; hits give low values; activity change, % at 57.5 µM; 360,000 compounds, 4.7% hits; in the data active means activity change below about -50%; inconclusive means mostly about -30% to -49%
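Secreted IL-1B measured by AlphaLISA bead assay after 16 h compound exposure of THP-1 cells; compounds (final up to 57.5 uM) added 1 h before LPS (250 ng/mL) and ATP (1.25 mM) stimulation; lower signal means less secretion.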
HT1080NT lethal: qHTS for induction of synthetic lethality in tumor cells producing 2HG: qHTS for the HT-1080-NT fibrosarcoma cell line. HT-1080-NT fibrosarcoma viability, CellTiter-Glo ATP luminescence, 48 h. Potency, µM (top dose mostly 46.1 µM), without a hit: top-dose activity, negative = less viability, hits mostly cytotoxic. 360,000 compounds, 1.6% hits;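 further: NT is the 2HG producing partner of a matched IDH1 knockdown line; potency means the concentration at half of the fitted maximal effect; 0% = DMSO-treated cells and -100% = media-only wells without cells; nearly all actives have a fitted effect of over 55% in size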
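Viability by CellTiter-Glo luminescence after 48 h compound exposure at 37C of HT-1080-NT cells (750/well, RPMI, 5% FBS). % activity scaled between DMSO wells and medium-only wells, then curve-fitted and categorized by curve class.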
Starred values were filed as active, the others as inactive; ? = inconclusive; · = no result given; [ ] = dose if it differs, or a comment. Unless noted, the call rests on the fitted dose curve; in most records, active means well fitted curve in the direction sought with a large enough effect; inconclusive means small, poorly fitted or top-dose-only effect, or another doubt; inactive means no such curve, though single readings can be large; an effect the other way counts as inactive or inconclusive. Unless noted, on the % scale 0 is the no-effect control and ±100 the full control effect.

SMILES	HT1080 IDH1KD tx	DT40 TDP1 no CPT	DT40 TDP1 CPT	IL-1B inflam inh	HT1080NT lethal
Cc1nc(CC(=O)Nc2ccc(C(N)=O)cc2)cs1	·	2%	8%	·	·
CC(=O)Nc1ccc(Nc2cc(C)nc3c(-c4ccccc4)cnn23)cc1	13µM*	16µM*	?	-21	15µM*
Cc1ccc(C)c(N2CCN(C(=O)c3cc(S(=O)(=O)N4CCOCC4)ccc3F)CC2)c1	-10%	13µM*	15µM*	-5	-4%
O=C(C1CCN(c2ncnc3c2sc2cccc(F)c23)CC1)N1CCOCC1	-16%	29µM*	12µM*	2	-14%
COc1ccc(NC(=O)CN(C)C(=O)CCCc2nc3ccccc3c(=O)[nH]2)cc1	-1%	-1%	-14%	18	-3%
COc1ccc2c(c1)CC/C(=C\C=C\c1ccccc1)C2=O	24%	23µM*	?	-7	20%
COc1cc(C(=O)N2CCN(c3cc(Cl)ccc3Cl)CC2)cc(OC)c1OC	0.65µM*	0.41µM*	0.52µM*	66	1.3µM*
CCOC(=O)CSC1=C(C#N)C(=O)NC(c2ccc(OC)cc2)S1 (stereo unspecified)	13%	15µM*	15µM*	-21	17%
CC(C)(C)OC(=O)N1CCC(c2c(C(=O)NCCN3CCC(Cc4ccccc4)CC3)cnn2-c2ccc(F)cc2)CC1	·	5.2µM*	5.2µM*	·	·
CC(=O)c1ccc(-c2ccc(C(=O)Nc3nc(C)c(C(C)=O)s3)o2)cc1	13%	-19%	-26%	-3	3%[9.24 µM]
C/C(=N/Nc1cc(-c2ccccc2)nc(-c2ccccc2)n1)c1ccc(O)cc1	?	13µM*	16µM*	-105*	-16%
Cc1cnc(NC(=O)Cc2cccs2)s1	6%	?	?	-2	10%
CCOC(=O)Cc1csc(NC(=O)Cn2c(=O)oc3ccccc32)n1	-5%	-18%	-29%	-84*	-6%
COCCn1c(N2CCN(c3ccccc3)CC2)nc2c1c(=O)n(C)c(=O)n2C	7%	?	-26%	61	12%
O=C(CSc1nnc(COc2ccc(F)cc2)o1)N1c2ccccc2CCc2ccccc21	?	16µM*	?	-12	-23%
COc1ccc(CSc2cccc3cccnc23)cc1[N+](=O)[O-]	-1%	16µM*	?	-3	-2%
COc1ccc(CCNc2ncnc3cc(OC)c(OC)cc23)cc1OC	-22%	6.5µM*	3.7µM*	-73*	-24%
CCCCC[C@@H](C)N1C[C@@H](COCc2ccccc2)Oc2cc(N3CCC[C@@H]3CO)ccc2S1(=O)=O	?	?	?	-28	?
O=C(CNC(=S)NC(=O)c1cccs1)c1ccccc1	10%	15µM*	16µM*	-13	14%
N#C/C(=C\c1ccc(-c2ccc([N+](=O)[O-])cc2Br)o1)C(=O)N1CCN(c2ccccc2)CC1	5%	9%	5%	0	5%
CCN(CC)S(=O)(=O)c1ccc(O)c(C(=O)OCC(=O)N2CCCc3ccccc32)c1	2%	-2%	-11%	12	4%
O=C(NCc1ccc(F)cc1)c1cnc(-c2ccccn2)nc1C(F)(F)F	-5%	-10%	-10%	-1	-1%
CCOC(=O)CN(c1ccccn1)S(=O)(=O)c1ccccc1	12%	-9%	2%	15	10%
O=C(NCc1ccccn1)C1CC(c2ccccc2O)=NO1 (stereo unspecified)	2%	-11%	8%	0	6%
COc1ccccc1NC(=O)C(=O)NCc1ccncc1	-2%	2%	2%	4	3%
SMILES	HT1080 IDH1KD tx	DT40 TDP1 no CPT	DT40 TDP1 CPT	IL-1B inflam inh	HT1080NT lethal
COc1ccc(C2CC(c3cccs3)=NN2C(=O)CCCC(=O)O)cc1OC (stereo unspecified)	-3%	3%	3%	-13	-1%
NC(=O)c1ccccc1N/C=C/C(=O)c1ccco1	-3%	-1%	-27%	-2	3%
CCCCn1cnc2c(c(CC#N)nn2-c2ccccc2)c1=N	3%	0%	-4%	-11	0%
Cc1ccc(NC(=O)c2cnc(N3CCCCC3)c3ccccc23)cc1Cl	·	?	21µM*	·	·
COc1ccccc1N1CCN(C(c2cccs2)C(C)NC(=O)c2cccs2)CC1 (stereo unspecified)	1%	12µM*	16µM*	-9	0%
COC(=O)c1ccc(NC(=O)CC2C(=O)N(c3cccc(OC)c3)C(=O)N2Cc2cccc(OC)c2)cc1 (stereo unspecified)	·	15µM*	?	·	·
CC(=O)Nc1cccc(C(=O)N/N=C/c2c[nH]c3ccccc23)c1	9%	-12%	9%	30	1%
O=C(c1cccc2ccccc12)N1CCN=C1SCc1ccc([N+](=O)[O-])cc1	0%	?	-17%	-65*	-1%
COc1ccc(CCNC(=O)c2ccc(Nc3nc4ccccc4n4nnnc34)cc2)cc1OC	·	?	-27%	·	·
C(=N\Nc1ccccn1)/c1c[nH]c2ccccc12	-1%	?	?	-95*	0%
O=[N+]([O-])c1cc(S(=O)(=O)Nc2ccccc2)ccc1Nc1ccccc1	-28%	15µM*	?	-9	7.3µM*
CSCCC(NC(=O)/C(=C\c1ccc(Cl)cc1)NC(=O)c1ccccc1)C(=O)O (stereo unspecified)	-8%	11%	4%	-2	1%
O=C(O)Cc1ccc2c(c1)N(S(=O)(=O)c1cccs1)CC(C(=O)O)O2 (stereo unspecified)	11%	11%	-9%	21	13%
CCOC(=O)C1=C(C)N(Cc2ccccc2)C(=O)NC1c1ccccc1OS(=O)(=O)c1ccccc1[N+](=O)[O-] (stereo unspecified)	0%	9.2µM*	10µM*	?	1%
CC[n+]1c(/C=C/Nc2ccccc2)sc2ccccc21	-19%	2.9µM*	5.8µM*	-102*	-9%
O=C(COC(=O)COc1cccc(C(F)(F)F)c1)NC(=O)NC1CCCCC1	-4%	?	-9%	6	0%
CC(C)(C)c1cc(NCc2ccccn2)n2ncc(-c3ccc(Cl)cc3)c2n1	2%	16µM*	?	-24	16%
